Test results published in PubChem BioAssay AID1022 (Emory University Molecular Libraries Screening Center, 2008).
Out of some 220,000 compounds screened, about 3,300 (1.5%) were called active.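 The calls were made as follows: active = compounds that cut the protein-peptide binding signal by more than 50% relative to plate controls in a single-dose test; inactive = the rest.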 Shown is part of a subset that was picked to be rich in actives.

The compounds below were run against Induced myeloid leukemia cell differentiation protein Mcl-1 (Homo sapiens) (UniProt Q07820) (assay: disruptors of Mcl-1 and Noxa BH3 peptide – biochemical, TR-FRET, 1536-well, primary screen (AID 1022;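 also: His-tagged Mcl-1 with rhodamine Noxa BH3 peptide and terbium anti-His antibody; 0% = Mcl-1 plus Noxa peptide wells and 100% = peptide-only wells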)). Conditions: TR-FRET Mcl-1/Noxa peptide binding, 2 h; at 21.7 µM; active compounds read high.
Sequence of Induced myeloid leukemia cell differentiation protein Mcl-1 (Homo sapiens) (Q07820 whole entry, looked up): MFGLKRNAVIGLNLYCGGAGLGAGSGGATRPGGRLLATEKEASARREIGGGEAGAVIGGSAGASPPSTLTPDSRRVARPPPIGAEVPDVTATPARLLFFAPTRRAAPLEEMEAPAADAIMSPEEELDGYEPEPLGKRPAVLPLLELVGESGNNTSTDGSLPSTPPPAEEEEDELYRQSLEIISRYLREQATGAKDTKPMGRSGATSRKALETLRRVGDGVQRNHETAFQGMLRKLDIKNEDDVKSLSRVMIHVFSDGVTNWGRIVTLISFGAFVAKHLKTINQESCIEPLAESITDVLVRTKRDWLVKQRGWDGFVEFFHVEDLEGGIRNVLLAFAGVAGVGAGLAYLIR

Row | SMILES | inhibition
1 | CN(C)c1ccc(/C=N\S(=O)(=O)c2ccccc2)cc1 | 2.37% (inactive)
2 | COc1cc2c3c(c1)/C(=C1/SC(=S)NC1=O)C(=O)N3C(C)(C)C=C2C | 64% (active)
3 | COc1ccc(Cc2nnc(NC(=O)Cc3cccs3)s2)cc1 | 101% (active)
4 | O=C(C1=C(O)C(=O)N(c2ncccn2)C1c1cccs1)c1ccco1 (centres undefined) | 55% (active)
5 | CC(C)C(NC(=O)c1ccc(Cl)cc1)C(=O)O (centres undefined) | 1.56% (inactive)
6 | Nc1nnn(CC(=O)N/N=C/c2ccccc2)n1 | -7.14% (inactive)
7 | C/C=C(/C)C(=O)Nc1cccc(C2=NOC3(C2)C[C@@H](C(N)=O)N(C(=O)C2(C)CC2)C3)c1 (some centres undefined) | 10.3% (inactive)
8 | CC1=C/C(=N\OS(=O)(=O)c2ccccc2)C=CC1=O | 61.2% (active)
9 | O=C(Nc1cccc2ncccc12)C(Cl)(Cl)Cl | 11.1% (inactive)
10 | Cn1cnc([N+](=O)[O-])c1Sc1n[nH]c(N)n1 | 3.28% (inactive)
11 | CC(C)Cc1nc(Cl)c(C#N)c2c1CCC2 | 1.09% (inactive)
12 | CC(C)(C)C(=O)CSc1nc2ccccc2o1 | 8.46% (inactive)
13 | CCn1c2ccccc2c2cc(NC(=O)CNC)ccc21 | 43.9% (inactive)
14 | Nc1c(N(CCO)C(=O)C2CCCCC2)c(=O)[nH]c(=O)n1Cc1ccccc1 | 24.7% (inactive)
15 | Cc1cc(NCc2cccnc2)no1 | -9.18% (inactive)
16 | O=C(NC1CC1)c1ccc2c(c1)NC(=O)c1ccccc1S2 | -14.5% (inactive)
17 | CC1=CC(C)(C)NC(=S)N1NC(=O)c1ccccc1Cl | 5.81% (inactive)
18 | Cc1ccc(OS(=O)(=O)c2ccc(-c3csc(C)n3)s2)c(C)c1 | 10.9% (inactive)
19 | COc1ccc(NC(=O)Nc2ccc3nc(C)c(C)nc3c2)cc1 | 32.9% (inactive)
20 | O=[N+]([O-])c1cc(Cl)cc(/C=N/NC(=S)Nc2cc(S(=O)(=O)N3CCOCC3)ccc2Cl)c1O | 100% (active)
21 | O=C(Nc1cccnc1)c1ccc(Cl)c([N+](=O)[O-])c1 | 14.2% (inactive)
22 | CCN(CC)C(=O)C(=O)Nc1cccc(Br)c1 | -12.2% (inactive)
23 | CCCCCn1c(=O)c(C(=O)OCC)c(Cl)c2ccccc21 | -2.04% (inactive)
24 | Cn1nccc1NC(=O)Nc1ccc(OC(F)(F)F)cc1 | -2.66% (inactive)

Row | SMILES | inhibition
25 | Cc1cccc(N=C2NC(=O)/C(=C/c3cn(C)c4ccccc34)S2)c1 | 4.96% (inactive)
26 | OC(c1ccccc1)C(CN1CCOCC1)c1ccccc1 (centres undefined) | 6.74% (inactive)
27 | COc1ccc(C(=O)OCC(=O)c2ccc(C)c(S(=O)(=O)N3CCOCC3)c2)cc1OC | -9.99% (inactive)
28 | O=C(CSc1ccccc1)Nc1nnc(/C=C/c2ccccc2)s1 | 9.47% (inactive)
29 | O=C(O)COCC(=O)NCc1csc2ccc(Cl)cc12 | 11.9% (inactive)
30 | Cc1ccc(N2C(=O)CC(Sc3ncn[nH]3)C2=O)cc1 (centres undefined) | -10.1% (inactive)
31 | C/C(=N/NC(=O)c1ccn(C)n1)c1ccncc1 | -1.7% (inactive)
32 | Cc1cc(OCCCCOc2ccc(C#N)cc2)ccc1[N+](=O)[O-] | 5.03% (inactive)
33 | Cc1ccc(C2C3=C(Nc4[nH]n(-c5ccccc5)c(=O)c42)c2ccccc2C3=O)cc1 (centres undefined) | 69% (active)
34 | CSc1sc(C(=O)NNC(=O)c2ccc(Cl)cc2)c2c1C=CCC2 | 0.01% (inactive)
35 | O=C1/C(=C/c2ccc3c(c2)OCO3)CCC/C1=C\c1ccc2c(c1)OCO2 | -7.31% (inactive)
36 | Cc1cc(C)n(C(=O)c2ccc(S(=O)(=O)N3CCCC3)cc2)n1 | 7.15% (inactive)
37 | O=C(CN1CCOCC1)N/N=C/c1ccc(-c2ccc(Br)cc2)o1 | 10.4% (inactive)
38 | Cc1ccc(-c2cc(C(=O)NN)n[nH]2)o1 | 11.3% (inactive)
39 | O=C(O)CC12CC3CC(C1)CC(n1ncc(NCc4ccc(F)cc4)c(Cl)c1=O)(C3)C2 | 16.2% (inactive)
40 | Cc1ccc(Nc2nc(Cl)c(C=O)s2)cc1 | 10.2% (inactive)
41 | COc1cc(OC)c(C(=O)Nc2ccc(N(C)C)cc2)cc1OC | 51.8% (active)
42 | COc1cc(OC)c(C(=O)Nc2ccccc2-c2ccccc2)cc1OC | 2.98% (inactive)
43 | S=C(NCCc1ccccc1)N1CCCCC1 | 21.5% (inactive)
44 | Cc1ccc(-c2cc(C(=O)Nc3nn[nH]n3)c3ccccc3n2)c(C)c1 | 10.4% (inactive)
45 | c1ccc2sc(NN=C3CCCC3)nc2c1 | 5.28% (inactive)
46 | CCN1CCN(C(c2cccnc2)c2cc(Cl)c3cccnc3c2O)CC1 (centres undefined) | 34% (inactive)
47 | COc1ccc(CS(=O)/C(Cl)=C(/Cl)C(=O)Nc2ccc(OC)nc2)cc1 (centres undefined) | 43.3% (inactive)
48 | COc1ccc(NC2=CC(=S)NC(C)(C)C2)cc1 | 19.2% (inactive)

Row | SMILES | inhibition
49 | CN(C)c1ccc(Nc2c3c4c(cccc4n(C)c2=O)C(=O)c2ccccc2-3)cc1 | 104% (active)
50 | Cc1nnc(Nc2ccccc2F)s1 | -14.1% (inactive)
51 | COc1ccc(NC(=O)Nc2ccc3nsnc3c2)cc1 | 20.7% (inactive)
52 | OCC1(Cc2ccccc2C(F)(F)F)CCN(Cc2ccncc2)CC1 | 13.3% (inactive)
53 | Cc1ccc(C(=O)Cn2cc([N+](=O)[O-])nc2C)cc1 | -26.9% (inactive)
54 | O=C(NCc1cc(C(F)(F)F)cc(C(F)(F)F)c1)C1CC(c2cccc(F)c2)=NO1 (centres undefined) | -14.9% (inactive)
55 | COc1ccc(Cn2c(O)c(/C=C3/C=CC=N3)c(=O)[nH]c2=O)cc1 | 25% (inactive)
56 | CCn1cc(C(=O)NCC2COc3ccccc3O2)c2cc(OC)c(OC)cc2c1=O (centres undefined) | -0.39% (inactive)
57 | Cn1nc(C(F)(F)F)cc1-c1ccc(/C=C(\C#N)C(=O)c2cccc(C(F)(F)F)c2)s1 | 8.47% (inactive)
58 | CCN(CC)CCN(C(=O)c1ccc(N2C(=O)CCC2=O)cc1)c1nc2cc3c(cc2s1)OCO3 | 59.3% (active)
59 | Cc1ccc(NS(=O)(=O)c2ccc(N/N=C/c3ccccc3OCC(=O)O)c([N+](=O)[O-])c2)c(C)c1 | 56.7% (active)
60 | Cc1ccc(OC(=O)c2c(C)nn(-c3ccccc3)c2C)cc1 | -10.1% (inactive)
61 | COc1ccc(OCC(O)CNCCNc2nccc(C(F)(F)F)n2)cc1 (centres undefined) | -8.04% (inactive)
62 | COC(=O)c1cc(=O)n(-c2c(Cl)cc(C(F)(F)F)cc2Cl)[nH]1 | 3.78% (inactive)
63 | Cn1nc(C(C)(C)C)c([N+](=O)[O-])c1C(N)=O | 5.22% (inactive)
64 | O=C1Oc2ccccc2C(=O)/C1=C/c1ccccc1O | 81.4% (active)
65 | Cc1cccc(COc2ccccc2/C=N/Nc2ccc([N+](=O)[O-])cc2)c1 | 1.32% (inactive)
66 | CCN(c1ccc(NC(=O)COC(=O)CCc2nc3ccccc3n2-c2ccccc2)cc1)C(C)C | 79.3% (active)
67 | CSc1n[nH]c(=S)n1N | -7.77% (inactive)
68 | CC1(C)CC(=O)C(N=Nc2c(F)cccc2F)=C(O)C1 | -2.76% (inactive)
69 | CS(=O)(=O)c1ccc2c(c1)SC1=NC(=O)/C(=C/c3ccco3)C(=N)N12 | 103% (active)
70 | CC(NC(=O)C(=O)Nc1nccs1)c1ccccc1 (centres undefined) | -15.7% (inactive)
71 | O=C(NC(=O)N1CCSCC1)c1c(Cl)cccc1Cl | 2.15% (inactive)
72 | Nn1c(SCc2ccccc2)nnc1C1CCCCC1 | 19.7% (inactive)

Row | SMILES | inhibition
73 | O=C(Nc1ccc(Cl)cc1)Nc1nnc(/C=C/c2ccccc2)s1 | 91.2% (active)
74 | C/C(=C\c1ccco1)C1Nc2cccc3cccc(c23)N1 | 74.9% (active)
75 | Cn1cnc(S(=O)(=O)Nc2ccc3c(c2)OCCO3)c1 | -2.52% (inactive)
76 | Cc1cc2c(cc1C)N(Cc1ccccc1)C1=NCCCN12 | -4.28% (inactive)
77 | Cc1cc(-c2n[nH]c(=S)n2/N=C/C(Br)=C/c2ccccc2)n[nH]1 | 59.6% (active)
78 | C/C=C/C(=O)Nc1ccc(N2CCN(c3ccc(C(F)(F)F)cn3)CC2)nc1 | 4.65% (inactive)
79 | COc1ccc(-c2csc(Nc3ccc(O)cc3)n2)cc1 | 69.4% (active)
80 | O=C(CC(c1ccccc1)c1cc(Cl)ccc1O)NCCN1CCOCC1 (centres undefined) | -4.69% (inactive)
81 | O=c1c(-c2ccc(Cl)cc2)[n+]([O-])c2ccccc2n1OCc1nc2ccccc2[nH]1 | -16.2% (inactive)
82 | CN(C)c1ccc(/C=C/C(=O)c2ccc(O)cc2)cc1[N+](=O)[O-] | 20.5% (inactive)
83 | O=C(Nc1ccc(Cl)cc1)Nc1ccc(Oc2cccnc2)nc1 | 26.5% (inactive)
84 | O=[N+]([O-])c1ccc(N=Cc2c(O)ccc3ccccc23)cc1 | -1.02% (inactive)
85 | COC(=O)c1ccc(COc2ccc(/C=N/NC(=O)C(=O)Nc3ccc(OC)cc3)cc2OC)o1 | -4.48% (inactive)
86 | Cc1nc2ccccc2nc1N/N=C/c1ccc(O)cc1O | -26.1% (inactive)
87 | FC(F)(F)c1ccc(-n2cn[nH]c2=S)cc1 | -8.38% (inactive)
88 | Cc1ccc(/C=N/NC(=S)Nc2cccc(S(=O)(=O)N(C)C)c2)o1 | -90.2% (inactive)
89 | Cc1nn(CC(=O)N/N=C/c2ccc(F)cc2)c(C)c1[N+](=O)[O-] | 12.1% (inactive)
90 | CCC1=C/C(=C\c2ccc3c(c2)OCO3)C(=O)S1 | 55.4% (active)
91 | COC(=O)N(NC(=O)C(O)(C(C)C)C(C)C)c1ccccc1 | -6.13% (inactive)
92 | CC(=O)Nc1cccc(C(=O)Nc2nc(C)cs2)c1 | 18.4% (inactive)
93 | CCCN(CCC)CC(O)COc1ccccc1C(=O)Nc1ccccc1 (centres undefined) | 2.75% (inactive)
94 | CS(=O)(=O)c1ccc(Cl)c(NC(=O)Nc2ccccc2)c1 | 2.41% (inactive)
